Measurements from PubChem BioAssay (NCI).
About 83,000 compounds went through this panel and 20% of them were active in at least one assay; those are over-represented in the sample as a whole.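 Each cell line was grown in a 96-well plate and treated with one concentration of compound for 48 hours. Values below 10 were considered active.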 Unmarked numbers belong to inactive results. The source made the active and inactive calls.

Key:
Experiment in all cases: NCI-60 one-dose screen, 48 h (100 = growth as untreated, 0 = no growth, -100 = all killed)
Conditions in all cases: 10 µM unless noted
T-47D breast = test system: T-47D breast
BT-549 breast = test system: BT-549 breast
MDA-MB-435 melanoma = test system: MDA-MB-435 melanoma
SW-620 colon = test system: SW-620 colon
MCF7 breast = test system: MCF7 breast
HCT-116 colon = test system: HCT-116 colon
HCC-2998 colon = test system: HCC-2998 colon
KM12 colon = test system: KM12 colon

Row | SMILES | growth (T-47D breast) | growth (BT-549 breast) | growth (MDA-MB-435 melanoma) | growth (SW-620 colon) | growth (MCF7 breast) | growth (HCT-116 colon) | growth (HCC-2998 colon) | growth (KM12 colon)
1 | CC(=O)c1c([Si](C)(C)C)c2cc(C#N)ccn2c1C(=O)c1ccc(Br)cc1 | 73.8% | 97.5% | 92.5% | 87.2% | 82.5% | 56% | 89.9% | 88.3%
2 | Brc1cccc(-c2cc(-c3cnc4c(c3)OCCO4)n[nH]2)c1 | 40.2% | 67.3% | -29.3% (active) | 25.3% | 10% | 27.4% | 46.7% | 41.6%
3 | CC1=C(C)C(=O)C(Nc2ccc3c(c2)OCO3)=C(Br)C1=O | 30.3% | 107% | 103% | 107% | 77.5% | 85.6% | 105% | 97.4%
4 | CC1=Cc2ccccc2OC12C=Cc1ccccc1O2 (stereo not given) | 81.8% | 106% | 105% | 101% | 82.6% | 99.3% | 99.9% | 97.6%
5 | CC(C)NC(=O)c1cc(-c2ccc(NC(=O)Nc3ccc(F)cc3)cc2)nc2cccnc12 | 97.8% | 104% | 98.7% | 108% | 79.9% | 95.5% | 108% | 95.7%
6 | O=C(CSc1nnc(-c2cccs2)n1-c1ccccc1)Nc1ccccc1F | 88.9% | 89.2% | 3.39% (active) | 69.3% | 58.9% | 83.7% | 91.6% | 61.5%
7 | O=C(CSc1nnc(-c2ccc(Cl)cc2)n1-c1ccccc1)Nc1ccc(Cl)cc1 | 30.9% | 70.2% | 42.3% | 58.6% | 53.3% | 1.07% (active) | 70.1% | 57.6%
8 | Nn1c(=O)n(-c2cccc(C(F)(F)F)c2)c(=O)c2cc(-c3ccc(F)cc3F)ccc21 | -13.8% (active) | -6.33% (active) | 3.27% (active) | 17% | 1.3% (active) | 3.16% (active) | 12.5% | 8.93% (active)
9 | C=C(C)[C@@H]1CC[C@]2(C(=O)O)CC[C@]3(C)[C@H](CC[C@@H]4[C@@]5(C)C/C(=C/c6ccccn6)C(=O)C(C)(C)[C@@H]5CC[C@]43C)[C@@H]12 | 19% | 45.8% | 36.6% | 27.9% | 18.7% | 13.5% | 31.3% | 30.6%
10 | Cc1csc(/N=C(N)/N=C(\N)c2cccs2)n1 | 95.9% | 134% | 106% | 106% | 81.2% | 107% | 116% | 97.8%
11 | CNC(=O)c1cc(N2CCc3cc(NC(=O)Nc4ccc(N5CCOCC5)c(C(F)(F)F)c4)ccc32)ccn1 | 28.1% | -12.6% (active) | 41.5% | 34.6% | 12.4% | 2.52% (active) | 22% | 11.1%
12 | COc1ccc(/C(=N\NC(N)=S)c2ccc(Cl)cc2)cc1OC | 18.1% | 14.2% | -35.1% (active) | 15.9% | 14.4% | 14.9% | 52.6% | 19.4%
13 | CCc1cc(OC(=O)N2CCN(CCC(C)(COC(C)(C)C)COC(C)(C)C)CC2)ccc1Nc1cc(-c2ccc(-n3cccn3)cc2)[nH]n1 | 61% | 108% | 85.3% | 94.8% | 50.1% | 66.3% | 91.5% | 85.6%
14 | C/C(=C(\c1ccc(O)cc1)c1ccc(OCCN2CCCCCC2)cc1)c1ccc(Cl)cc1 | -71.9% (active) | -71.8% (active) | -73.9% (active) | -2.89% (active) | -81.1% (active) | -31.7% (active) | -88.2% (active) | -96.1% (active)
15 | CN1CCN(c2ccc(Nc3nc(NCCCNS(=O)(=O)c4cccc(F)c4)c4sccc4n3)cc2)CC1 | 22.8% | 42.7% | 14.1% | 46.5% | 25.7% | 11.1% | 37.9% | 54%
